# Laboratory results published in publication PMC5540273 (PLoS ONE, 2017).
# Tests used:
# Conditions in all cases: concentration: 1 μM, replicates: in singlicate; n = 1
# MEK5 = tested on: T1, MEK5
# T1 construct: gene MAP2K5
# MEK6 = tested on: T2, MEK6
# T2 construct: gene MAP2K6
# MELK = tested on: MELK
# MERTK = tested on: MERTK
# MET = tested on: MET
# MINK = tested on: T3, MINK
# T3 construct: gene MINK1
# MKK7 = tested on: MKK7
# MKNK1 = tested on: MKNK1
# MKNK2 = tested on: MKNK2
# MLCK = tested on: T4, MLCK
# T4 construct: gene MYLK3
# 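Also: KINOMEscan kinase panel screen.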
Structure (SMILES),%Inh (MEK5) [%],%Inh (MEK6) [%],%Inh (MELK) [%],%Inh (MERTK) [%],%Inh (MET) [%],%Inh (MINK) [%],%Inh (MKK7) [%],%Inh (MKNK1) [%],%Inh (MKNK2) [%],%Inh (MLCK) [%]
Cn1cc(-c2ccc3c(c2)CCN3C(=O)Cc2cccc(Cl)c2)c2c(N)ncnc21 [GSK2606590],99.8,0,0,79,45,0,28,21,23,6
C[C@@H](Oc1cc(-n2cnc3cc(-c4ccnc(NCCS(C)(=O)=O)c4)ccc32)sc1C(N)=O)c1ccccc1Cl [GSK907232],56,0,0,90.9,36,1,0,0,7,0
CCn1c(-c2nonc2N)nc2c(C#CC(C)(C)O)ncc(OCCCCN)c21.O=C(O)C(F)(F)F.O=C(O)C(F)(F)F [GSK507274],0,0,1,30,0,0,0,0,11,13
COc1cccc(C(=O)Nc2cccc(Oc3ccc4nc(NC(=O)C5CC5)cn4n3)c2)c1,98.2,0,35,57,20,63,0,4,0,0
Cc1cccc(NC(=O)Nc2ccc(Oc3ncnc4ccn(C)c34)cc2)c1,25,0,0,9,19,3,0,3,88,0
CC(C)(C)c1ccc2nccc(Nc3cccc(O)c3)c2c1 [GW856795],52,0,1,0,0,0,31,47,23,0
COc1cc(Nc2nccc(-c3c(-c4cccc(NC(=O)c5c(F)cccc5F)c4)nn4ncccc34)n2)cc(OC)c1OC [GSK327238],99.9,51,31,90.2,79,44,0,5,5,47
CCS(=O)(=O)c1ccc(OC)c(Nc2nccc(-c3c(-c4cccc(NC(=O)c5c(F)cccc5F)c4)nn4ncccc34)n2)c1 [GSK326180],99.6,0,0,9,2,0,14,3,12,0
CNC(=O)c1ccccc1Nc1nc(Nc2ccc(N3CCOCC3)cc2)ncc1Cl.Cl [GSK1576028],97.6,79,99.8,100,95,72,0,14,82,96.1
O=C(Nc1n[nH]c2nc(-c3ccc(O)cc3)ccc12)C1CC1 [SB-710363],81,0,46,8,0,72,0,43,54,57
O=C(Nc1cccc(-c2nn3ccccc3c2-c2ccnc(Nc3cccc(F)c3)n2)c1)c1c(F)ccc(F)c1Cl [GSK357952],88,0,0,51,0,0,0,0,29,0
Oc1cc(Nc2ccnc3cc(I)ccc23)ccc1F [GW552771],96.5,0,0,34,0,55,0,0,14,0
Cc1ccc(C)c(NC(=O)NC2CCN(c3ccnc(Nc4ccc(F)cc4)n3)C2)c1 (stereo not shown) [GSK1379720],50,0,0,21,0,0,0,0,0,22
CC(C)c1nc(-c2cccc(NS(=O)(=O)c3c(F)cccc3F)c2F)c(-c2ccnc(Nc3ccc(N4CCOCC4)nc3)n2)s1 [GSK2008607],99.9,59,81,79,85,60,0,12,96,0
O=c1[nH]cc(-c2ccc(N3CCOCC3)cc2)c2sc(-c3cn[nH]c3)cc12 [GSK2276055],8,29,17,7,0,26,0,0,9,19
Cc1cccc(Nc2nc(N[C@H]3CCNC3)ncc2C(N)=O)c1.Cl [GSK2197149],99.8,50,20,37,0,76,4,0,51,24
